Compounds with a hit are over-represented: about 11% of the library has one in this group of screens.
AMA1-RON2 inh: inhibitors of Plasmodium falciparum AMA1-RON2 interaction. AlphaScreen AMA1-biotinylated RON2 peptide binding. Potency, µM (top dose mostly 58.2 µM), for inactives: top-dose activity change, negative = inhibition, most hits filed as inhibitors. 360,000 tested, 0.2% active;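 note: 0% = vehicle wells and -100% = peptide control; nearly all actives have a fitted effect of over 45% in size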
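AMA1 (3D7) with his tag at 25 nM final met compounds first, then biotinylated RON2 peptide at 25 nM; detection used donor plus acceptor beads, 10 µg/mL apiece, read by AlphaScreen after 30 min at room temperature.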
Pf growth 48h: P. falciparum growth inhibition at 48 hours (one generation); 310,000 tested, 5.9% active; Potency, µM (top dose mostly 28.7 µM), for the others: top-dose activity change, negative = inhibition, actives largely listed as inhibitors; AID 504832; P. falciparum luciferase growth in erythrocytes, 48 h; note: % is set by controls: 0 for no effect and ±100 for the full control effect
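Firefly luciferase activity from engineered P. falciparum reports growth; inhibitors lower the luminescent signal. Cultures contained 2% hematocrit erythrocytes at 0.1% final parasitemia.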
NS1 function inh: blocks influenza NS1 protein function | Potency, µM (highest dose often 46.1 µM), for inactives: top-dose activity, positive = more growth | 270,000 tested, 0.4% active | AID 2326; calls by dose curve; note: actives are rising curves; nearly all actives have a fitted effect of over 50% in size
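In this qHTS, NS1 from influenza A is expressed in budding yeast, where it slows growth. Cells are switched from glucose to 2% galactose medium (pH 6.0, -URA), treated with compound, and growth recovery is read at OD600.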
Pf growth 96h: P. falciparum growth inhibition at 96 hours; P. falciparum luciferase reporter growth, 96 h; AID 504834; 320,000 tested, 6.9% active; Potency, µM (titrated, usually from 28.7 µM), without a hit: top-dose activity change, negative = inhibition, usual class: inhibitors; note: % is set by controls: 0 for no effect and ±100 for the full control effect
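P. falciparum expressing integrated firefly luciferase, in erythrocytes at 2% hematocrit, 0.05% parasitemia, incubated with compounds 96 h at 37 C, 5% CO2. Growth inhibition read as loss of luminescence; two-generation exposure targets delayed-death apicoplast inhibitors.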
Sm TGR inh: S. mansoni TGR enzyme inhibition | 360,000 tested, 3% active | AID 485364 | purified TGR, DTNB reduction, TNB absorbance 405 nm | Q962Y6 | Potency, µM (series often up to 114 µM), for inactives: at the highest dose activity change, negative = inhibition, actives largely listed as inhibitors; note: % is set by controls: 0 for no effect and ±100 for the full control effect; nearly all actives have a fitted effect of over 60% in size
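TGR 20 nM + NADPH 100 uM (dispensed conc.), cpd preinc 15 min RT; start with NADPH (500 uM addition) then DTNB (15 mM addition). Kinetic TNB absorbance, 405 nm filter. Four-parameter Hill fit across titration.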
An asterisk follows results filed as active; ? = inconclusive; / = not tested or not shown; [ ] = remark or other dose. Unless noted, calls come from the whole dose curve; as a rule, active = well fitted curve in the direction sought with a large enough effect; inconclusive = small, poorly fitted or top-dose-only effect, or another doubt; inactive = no such curve, though single readings can be large; an effect the other way counts as inactive or inconclusive. Potency is the fitted concentration of half-maximal effect.

SMILES	AMA1-RON2 inh	Pf growth 48h	NS1 function inh	Pf growth 96h	Sm TGR inh
COCc1cc(=O)n2[nH]c(N)nc2n1	5%	10µM*	-8%	?	-18%
CS(=O)(=O)N1Cc2cc(C(=O)NCC3CCCCC3)nc(-c3cccc(-c4cccnc4)c3)c2[C@H]1CCO	-4%	/	/	/	/
COc1ccccc1C(=O)Nc1ccc(C(=O)N2CCCCC2)cc1	2%	-25%	-5%	6%	8%
O=C(C[N+]1(CC#Cc2ccccc2)CCCCC1)c1ccc(Cl)cc1	13%	?	/	-22%	-33%
Cc1ccc(C(=O)NC(=S)Nc2ccc(CN3CCOCC3)cc2)cc1	25%	-17%	-4%	-27%	?
Cc1ccc(C(C(=O)NC(C)(C)C)N(CC2CCCO2)C(=O)CCC(=O)Nc2ccccn2)cc1 (stereo not given)	9%	-11%	-6%	-50%	-12%
COc1cc(O)c(C(CCN2CCCC2)c2cc(OC)c(OC)c(OC)c2)c(OC)c1 (stereo not given)	-6%	4.1µM*	-9%	2.9µM*	?
CC(=O)Nc1c(Cl)cc2c(c1Cl)Cc1cc(C#N)ccc1-2	-12%	/	/	/	/
Cc1cc(C)c(NC(=O)NC2CCCCC2)c(C)c1	0%	-3%	10%	6%	-7%
CCn1cc(C(=O)N[C@H](C)c2ccccc2)c(=O)c2cc(F)c(N3CCN(C)CC3)cc21	14%	/	2%	12µM*	-2%
CCOC(=O)NC(=O)c1cn(-c2ccc(OC)cc2)c(=O)[nH]c1=O	12%	/	4%	0%	-5%
COc1ccccc1NS(=O)(=O)c1ccc(C(=O)Nc2ncccc2O)cc1	30%	4.7µM*	/	?	-25%
O=C(NCCc1ccccc1)c1ccc(CSc2nc3ccncc3n2Cc2ccc(F)cc2)cc1	/	/	/	/	5%
COc1ccc(CC(=O)Nc2cc(C)on2)cc1	-2%	12%	-4%	37%	5%
COc1ccc(N2CCN(C(=O)CCS(=O)(=O)c3ccc(C)cc3)CC2)cc1	-6%	0%	-2%	-7%	25µM*
CS(=O)(=O)c1cccc(C(=O)Nc2ccc(S(=O)(=O)N3CCCCC3)cc2)c1	5%	?	/	9.3µM*	-5%
CCN(CC)c1ccc(NC(=O)C2CCCC2)cc1	-17%	?	-7%	?	3%
C#CCOCCOCCOCCNc1nc(N2CCN(C(=O)[C@H](Cc3ccc(O)cc3)n3cc([C@@H](N)CC(C)C)nn3)CC2)nc(N2CCN(C(=O)[C@H](Cc3ccc(O)cc3)n3cc([C@@H](N)CC(C)C)nn3)CC2)n1	/	9.3µM*	9%	?	18µM*
CCOC(=O)c1noc2ncnc(Nc3ccc(C)c(F)c3)c12	/	/	/	/	6%
Cc1ccc(S(=O)(=O)n2nc(-c3ccc(Cl)cc3)nc2NCc2ccc(F)cc2)cc1	/	/	/	/	13%
COc1cccc(NC(=O)CN(C)C(=O)c2cn(-c3ccccc3)nc2-c2cccs2)c1	-4%	?	/	-26%	-1%
CCOC(=O)[C@H]1[C@H]2COc3cc(OC)ccc3[C@@H]2N2C(=O)CN(Cc3ccc(C)cc3)C(=O)[C@@]12C	-11%	10µM*	/	2.6µM*	-22%
CC(NC(=O)c1ccc2c(c1)sc1nc(-c3ccc(F)cc3)cn12)C12CC3CC(CC(C3)C1)C2 (stereo not given)	/	/	/	/	5%
COc1ccccc1Oc1ccc2c(c1)C(=O)N(c1cccc(O)c1)C2=O	-9%	2.6µM*	-13%	66%	7%
O=C(Cn1sc2ccccc2c1=O)N1CCN(C(=O)c2ccco2)CC1	1%	?	1%	5%	1%
SMILES	AMA1-RON2 inh	Pf growth 48h	NS1 function inh	Pf growth 96h	Sm TGR inh
CSc1cccc(CN2CCN(CCc3ccccc3)C(CCO)C2)c1 (stereo not given)	-2%	?	2%	214%	-5%
Cn1c2ccccc2c2cc(C(=O)NNC(=O)CCl)sc21	111%	?	/	9.3µM*	40µM*
Cc1ccc(N(C(=O)CCC(=O)Nc2cc(C)on2)C(C(=O)NC2CCCC2)c2ccccc2)cc1 (stereo not given)	7%	12µM*	-6%	2%	8%
COc1ccc(C2C(C(=O)c3ccccc3)=C(C)Nc3nc4ccccc4n32)cc1OC (stereo not given)	-2%	-21%	9%	3.3µM*	-4%
Cc1cccc(N(CC(=O)NCc2ccc3c(c2)OCO3)C(=O)CCC(=O)Nc2ccccn2)c1C	-6%	5.9µM*	-66%	/	-3%
S=c1nc(SCc2ccccc2)[nH]c2ccccc12	102%	-6%	/	1.7µM*	-24%
CC(C)(C)C1CCC2(CC1)SCC(=O)N2c1ccccc1 (stereo not given)	4%	12µM*	?	95%	18%
COc1cc2cc(CN(CCO)S(=O)(=O)c3ccccc3Cl)c(=O)[nH]c2cc1OC	8%	?	-14%	-4%	-1%
O=C(O)C1CCN(C(=O)CCc2ccccc2)CC1	7%	14%	1%	-7%	-2%
Clc1ccc(-c2cnnc(-c3ccccn3)n2)cc1	10µM*	/	/	/	/
CC(C)(C)OC(=O)CNC(=O)c1[nH]cnc1C(=O)Nc1ccc(CNC(=O)OC(C)(C)C)cc1	137%	13µM*	-31%	13µM*	13%
Cc1cc(NC(=O)CSc2ncc(C(=O)Nc3ccc(F)cc3)c(=O)n2C)no1	/	/	/	/	2%
COc1ccc(C(=O)Cn2nnc(-c3ccccc3NC(=O)C3CCCCC3)n2)cc1	-3%	12µM*	13%	/	2%
CC(CNC(=O)CCn1ccc2cc(S(=O)(=O)N3CCCC3)ccc21)c1ccccc1 (stereo not given)	24%	?	2%	12µM*	-9%
CCOC(=O)C1(Cc2cccc(OC)c2)CCN(Cc2cccc3cnccc23)CC1	11%	3.7µM*	1%	?	0%
Cc1cc(=O)n2nc(N3CCCC3C(=O)Nc3cccc(Cl)c3C)sc2n1 (stereo not given)	18%	18%	7%	7%	3%
O=C(CSc1nc(-c2ccco2)nc2cc(=O)[nH]n12)Nc1ccccc1F	/	/	/	/	-29%
Cc1cc(C)cc(-n2ccn3cnnc3c2=O)c1	/	/	/	/	1%
COc1ccc(-n2c(SCC(=O)Nc3cc(C)on3)nc3c([nH]c4ccccc43)c2=O)cc1OC	21%	10µM*	17%	6.6µM*	-3%
COc1ccc(-c2cc(=O)oc3c(C)c(O)c(CN(C)C)cc23)cc1	8%	?	-2%	/	-11%
Cc1ccc(Cl)cc1NC(=O)CN1C(=O)NC2(CCCCCC2)C1=O	-6%[11.6 µM]	-14%	/	0%	0%

Assay outcomes from PubChem.
